± gives the standard deviation of the averaged measurements.
Molecular target: AgAbp1
Assay: SPOT peptide array binding signal intensity (averaged, normalized) (arbitrary units (background-subtracted, floor 0; scale differs between SH3 domains)); higher = stronger binding of the SH3 domain to the peptide
How it was run: (§1)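 GST-fused SH3 domains from four yeast species were expressed in E. coli BL21(DE3), purified on glutathione Sepharose and incubated at 10 μg/ml overnight at 4°C in TBS-based blocking buffer on cellulose membranes carrying synthetic 15-mer peptides, with cysteines replaced by serines. Bound protein was detected with anti-GST antibody, an HRP anti-mouse secondary and luminol, then imaged and quantified with Genespotter. Binding signal is the normalized, background-subtracted spot intensity averaged over replicates, in arbitrary units that differ between domains.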

Binder | SPOT peptide array binding signal intensity
VSKLRSPNTPRRLRK | 210 ± 71

Molecular target: AgBbc1
Assay: as above
How it was run: as §1

Binder | SPOT peptide array binding signal intensity
VSKLRSPNTPRRLRK | 284 ± 140

Molecular target: AgBem1-D1
Assay: as above
How it was run: as §1

Binder | SPOT peptide array binding signal intensity
VSKLRSPNTPRRLRK | 116 ± 54

Molecular target: AgBzz1-D1
Assay: as above
How it was run: as §1

Binder | SPOT peptide array binding signal intensity
VSKLRSPNTPRRLRK | 65.5 ± 29

Molecular target: AgBzz1-D2
Assay: as above
How it was run: as §1

Binder | SPOT peptide array binding signal intensity
VSKLRSPNTPRRLRK | 44.8 ± 5.3

Molecular target: AgCyk3
Assay: as above
How it was run: as §1

Binder | SPOT peptide array binding signal intensity
VSKLRSPNTPRRLRK | 7 ± 0.71

Molecular target: AgFus1
Assay: as above
How it was run: as §1

Binder | SPOT peptide array binding signal intensity
VSKLRSPNTPRRLRK | 192 ± 110

Molecular target: AgHof1
Assay: as above
How it was run: as §1

Binder | SPOT peptide array binding signal intensity
VSKLRSPNTPRRLRK | 68 ± 14

Molecular target: AgHse1
Assay: as above
How it was run: as §1

Binder | SPOT peptide array binding signal intensity
VSKLRSPNTPRRLRK | 352 ± 230

Molecular target: AgLsb1
Assay: as above
How it was run: as §1

Binder | SPOT peptide array binding signal intensity
VSKLRSPNTPRRLRK | 3.38 ± 4.1

Molecular target: AgLsb4
Assay: as above
How it was run: as §1

Binder | SPOT peptide array binding signal intensity
VSKLRSPNTPRRLRK | 48.8 ± 16

Molecular target: AgMyo5
Assay: as above
How it was run: as §1

Binder | SPOT peptide array binding signal intensity
VSKLRSPNTPRRLRK | 2.75 ± 2.5

Molecular target: AgNbp2
Assay: as above
How it was run: as §1

Binder | SPOT peptide array binding signal intensity
VSKLRSPNTPRRLRK | 84.2 ± 8.8

Molecular target: AgRvs167
Assay: as above
How it was run: as §1

Binder | SPOT peptide array binding signal intensity
VSKLRSPNTPRRLRK | 9.83 ± 2.1

Molecular target: AgSho1
Assay: as above
How it was run: as §1

Binder | SPOT peptide array binding signal intensity
VSKLRSPNTPRRLRK | 13 ± 2.8

Molecular target: AgSla1-D1-D2
Assay: as above
How it was run: as §1

Binder | SPOT peptide array binding signal intensity
VSKLRSPNTPRRLRK | 334 ± 170

Molecular target: AgSla1-D3
Assay: as above
How it was run: as §1

Binder | SPOT peptide array binding signal intensity
VSKLRSPNTPRRLRK | 8.88 ± 5.8

Molecular target: CaAbp1-D1
Assay: as above
How it was run: as §1

Binder | SPOT peptide array binding signal intensity
VSKLRSPNTPRRLRK | 897 ± 89

Molecular target: CaAbp1-D2
Assay: as above
How it was run: as §1

Binder | SPOT peptide array binding signal intensity
VSKLRSPNTPRRLRK | 576 ± 100

Molecular target: CaBbc1
Assay: as above
How it was run: as §1

Binder | SPOT peptide array binding signal intensity
VSKLRSPNTPRRLRK | 863 ± 130

Molecular target: CaBem1-D1
Assay: as above
How it was run: as §1

Binder | SPOT peptide array binding signal intensity
VSKLRSPNTPRRLRK | 64 ± 8.5

Molecular target: CaBzz1-D1
Assay: as above
How it was run: as §1

Binder | SPOT peptide array binding signal intensity
VSKLRSPNTPRRLRK | 156 ± 7.4

Molecular target: CaBzz1-D2
Assay: as above
How it was run: as §1

Binder | SPOT peptide array binding signal intensity
VSKLRSPNTPRRLRK | 146 ± 120

Molecular target: CaCyk3
Assay: as above
How it was run: as §1

Binder | SPOT peptide array binding signal intensity
VSKLRSPNTPRRLRK | 47.2 ± 1.1

Molecular target: CaFus1
Assay: as above
How it was run: as §1

Binder | SPOT peptide array binding signal intensity
VSKLRSPNTPRRLRK | 230 ± 22

Molecular target: CaHof1
Assay: as above
How it was run: as §1

Binder | SPOT peptide array binding signal intensity
VSKLRSPNTPRRLRK | 0.5 ± 0.71

Molecular target: CaHse1
Assay: as above
How it was run: as §1

Binder | SPOT peptide array binding signal intensity
VSKLRSPNTPRRLRK | 4.62 ± 3.4

Molecular target: CaLsb1
Assay: as above
How it was run: as §1

Binder | SPOT peptide array binding signal intensity
VSKLRSPNTPRRLRK | 0.75 ± 0.35

Molecular target: CaLsb4
Assay: as above
How it was run: as §1

Binder | SPOT peptide array binding signal intensity
VSKLRSPNTPRRLRK | 778 ± 490

Molecular target: CaMyo5
Assay: as above
How it was run: as §1

Binder | SPOT peptide array binding signal intensity
VSKLRSPNTPRRLRK | 3.38 ± 0.18

Molecular target: CaNbp2
Assay: as above
How it was run: as §1

Binder | SPOT peptide array binding signal intensity
VSKLRSPNTPRRLRK | 166 ± 86

Molecular target: CaRvs167
Assay: as above
How it was run: as §1

Binder | SPOT peptide array binding signal intensity
VSKLRSPNTPRRLRK | 23.8 ± 10

Molecular target: CaRvs167-3
Assay: as above
How it was run: as §1

Binder | SPOT peptide array binding signal intensity
VSKLRSPNTPRRLRK | 28.2 ± 2.5

Molecular target: CaSho1
Assay: as above
How it was run: as §1

Binder | SPOT peptide array binding signal intensity
VSKLRSPNTPRRLRK | 131 ± 3.9

Molecular target: CaSla1-D1-D2
Assay: as above
How it was run: as §1

Binder | SPOT peptide array binding signal intensity
VSKLRSPNTPRRLRK | 270 ± 140

Molecular target: CaSla1-D3
Assay: as above
How it was run: as §1

Binder | SPOT peptide array binding signal intensity
VSKLRSPNTPRRLRK | 3.88 ± 0.53

Molecular target: ScAbp1
Assay: as above
How it was run: as §1

Binder | SPOT peptide array binding signal intensity
VSKLRSPNTPRRLRK | 41 ± 23

Molecular target: ScBbc1
Assay: as above
How it was run: as §1

Binder | SPOT peptide array binding signal intensity
VSKLRSPNTPRRLRK | 266 ± 81

Molecular target: ScBem1-D1
Assay: as above
How it was run: as §1

Binder | SPOT peptide array binding signal intensity
VSKLRSPNTPRRLRK | 25.2 ± 17

Molecular target: ScBzz1-D1
Assay: as above
How it was run: as §1

Binder | SPOT peptide array binding signal intensity
VSKLRSPNTPRRLRK | 23 ± 9.9

Molecular target: ScBzz1-D2
Assay: as above
How it was run: as §1

Binder | SPOT peptide array binding signal intensity
VSKLRSPNTPRRLRK | 9.25 ± 3.9

Molecular target: ScCyk3
Assay: as above
How it was run: as §1

Binder | SPOT peptide array binding signal intensity
VSKLRSPNTPRRLRK | 110 ± 25

Molecular target: ScFus1
Assay: as above
How it was run: as §1

Binder | SPOT peptide array binding signal intensity
VSKLRSPNTPRRLRK | 143 ± 42

Molecular target: ScHof1
Assay: as above
How it was run: as §1

Binder | SPOT peptide array binding signal intensity
VSKLRSPNTPRRLRK | ≤ 0

Molecular target: ScHse1
Assay: as above
How it was run: as §1

Binder | SPOT peptide array binding signal intensity
VSKLRSPNTPRRLRK | 701 ± 130

Molecular target: ScLsb1
Assay: as above
How it was run: as §1

Binder | SPOT peptide array binding signal intensity
VSKLRSPNTPRRLRK | 33.2 ± 7.8

Molecular target: ScLsb2
Assay: as above
How it was run: as §1

Binder | SPOT peptide array binding signal intensity
VSKLRSPNTPRRLRK | 11.8 ± 1.1

Molecular target: ScLsb3
Assay: as above
How it was run: as §1

Binder | SPOT peptide array binding signal intensity
VSKLRSPNTPRRLRK | 2420 ± 260

Molecular target: ScLsb4
Assay: as above
How it was run: as §1

Binder | SPOT peptide array binding signal intensity
VSKLRSPNTPRRLRK | 70.5 ± 9.2

Molecular target: ScMyo3
Assay: as above
How it was run: as §1

Binder | SPOT peptide array binding signal intensity
VSKLRSPNTPRRLRK | 2.62 ± 2.3

Molecular target: ScMyo5
Assay: as above
How it was run: as §1

Binder | SPOT peptide array binding signal intensity
VSKLRSPNTPRRLRK | 2.88 ± 1.9

Molecular target: ScNbp2
Assay: as above
How it was run: as §1

Binder | SPOT peptide array binding signal intensity
VSKLRSPNTPRRLRK | 275 ± 49

Molecular target: ScPex13
Assay: as above
How it was run: as §1

Binder | SPOT peptide array binding signal intensity
VSKLRSPNTPRRLRK | 8.5 ± 12

Molecular target: ScRvs167
Assay: as above
How it was run: as §1

Binder | SPOT peptide array binding signal intensity
VSKLRSPNTPRRLRK | 230.2 ± 2.2

Molecular target: ScSho1
Assay: as above
How it was run: as §1

Binder | SPOT peptide array binding signal intensity
VSKLRSPNTPRRLRK | 258 ± 32

Molecular target: ScSla1-D1-D2
Assay: as above
How it was run: as §1

Binder | SPOT peptide array binding signal intensity
VSKLRSPNTPRRLRK | 953 ± 160

Molecular target: ScSla1-D3
Assay: as above
How it was run: as §1

Binder | SPOT peptide array binding signal intensity
VSKLRSPNTPRRLRK | 36.2 ± 41

Molecular target: SpAbp1-D1
Assay: as above
How it was run: as §1

Binder | SPOT peptide array binding signal intensity
VSKLRSPNTPRRLRK | 384 ± 320

Molecular target: SpBbc1
Assay: as above
How it was run: as §1

Binder | SPOT peptide array binding signal intensity
VSKLRSPNTPRRLRK | 5.75 ± 1.1

Molecular target: SpBzz1-D1
Assay: as above
How it was run: as §1

Binder | SPOT peptide array binding signal intensity
VSKLRSPNTPRRLRK | 236 ± 150

Molecular target: SpBzz1-D2
Assay: as above
How it was run: as §1

Binder | SPOT peptide array binding signal intensity
VSKLRSPNTPRRLRK | ≤ 0

Molecular target: SpCyk3
Assay: as above
How it was run: as §1

Binder | SPOT peptide array binding signal intensity
VSKLRSPNTPRRLRK | 5.75 ± 4.6

Molecular target: SpHof1
Assay: as above
How it was run: as §1

Binder | SPOT peptide array binding signal intensity
VSKLRSPNTPRRLRK | 183 ± 6

Molecular target: SpHof1-2
Assay: as above
How it was run: as §1

Binder | SPOT peptide array binding signal intensity
VSKLRSPNTPRRLRK | 17 ± 8.5

Molecular target: SpHof1-3
Assay: as above
How it was run: as §1

Binder | SPOT peptide array binding signal intensity
VSKLRSPNTPRRLRK | 319 ± 74

Molecular target: SpHse1
Assay: as above
How it was run: as §1

Binder | SPOT peptide array binding signal intensity
VSKLRSPNTPRRLRK | 172 ± 74

Molecular target: SpLsb1
Assay: as above
How it was run: as §1

Binder | SPOT peptide array binding signal intensity
VSKLRSPNTPRRLRK | 33.8 ± 4.6

Molecular target: SpLsb4
Assay: as above
How it was run: as §1

Binder | SPOT peptide array binding signal intensity
VSKLRSPNTPRRLRK | 2990 ± 950

Molecular target: SpMyo1
Assay: as above
How it was run: as §1

Binder | SPOT peptide array binding signal intensity
VSKLRSPNTPRRLRK | 3.25 ± 2.5

Molecular target: SpNbp2
Assay: as above
How it was run: as §1

Binder | SPOT peptide array binding signal intensity
VSKLRSPNTPRRLRK | 109 ± 68

Molecular target: SpPex13
Assay: as above
How it was run: as §1

Binder | SPOT peptide array binding signal intensity
VSKLRSPNTPRRLRK | 5.5 ± 2.1

Molecular target: SpRvs167
Assay: as above
How it was run: as §1

Binder | SPOT peptide array binding signal intensity
VSKLRSPNTPRRLRK | 195 ± 91

Molecular target: SpSla1-D1-D2
Assay: as above
How it was run: as §1

Binder | SPOT peptide array binding signal intensity
VSKLRSPNTPRRLRK | 10.2 ± 3.9

Molecular target: SpSla1-D3
Assay: as above
How it was run: as §1

Binder | SPOT peptide array binding signal intensity
VSKLRSPNTPRRLRK | 2.5 ± 0.71

From the supplement of paper PMC4466140
